Test results: PubChem BioAssay AID1159580 (chemical genetic matrix, 2015)
About 2,000 (36%) of roughly 5,500 compounds were called active. Inconclusive results (about 18%) are left out. Cut-off read from the data, not from the text of the source: active = normalized growth mostly below about 0.91 (no sharp cut-off); inconclusive = no clear call, values can overlap the other calls; inactive = mostly above about 0.92. Some of the results follow.

Test: chemical genetic growth profiling, strain panel (AID 1159580);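 note: tested at 20 µM; growth read once vehicle control cultures reached saturation at 30 °C; 1 = growth at the plate median or of vehicle wells; lower values mean less growth of the strain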
Conditions: growth OD

Measured: normalized growth

Cc1ncc([N+](=O)[O-])n1CCO
inactive: S. cerevisiae deletion strains, locus YJR075W, strain HOC1, active compounds read low 1.01 | S. cerevisiae deletion strains, locus YKL009W, strain mrt4, active compounds read low 0.969 | S. cerevisiae deletion strains, locus YKL068W, active compounds read low 0.99 | S. cerevisiae deletion strains, locus YKL085W, strain MDH1 (second series), active compounds read low 0.985 | S. cerevisiae deletion strains, locus YKL085W, strain MDH1, active compounds read low 0.985 | S. cerevisiae deletion strains, locus YKL160W, strain elf1, active compounds read low 0.955 | S. cerevisiae deletion strains, locus YKL190W, strain CNB1, active compounds read low 0.99 | S. cerevisiae deletion strains, locus YKR001C, strain vps1, active compounds read low 1 | S. cerevisiae deletion strains, locus YKR026C, strain gcn3, active compounds read low 0.984 | S. cerevisiae deletion strains, locus YKR091W, strain srl3, active compounds read low 0.962 | S. cerevisiae deletion strains, locus YLL001W, strain dnm1, active compounds read low 0.926 | S. cerevisiae deletion strains, locus YLL026W, active compounds read low 0.977 | S. cerevisiae deletion strains, locus YLL041C, strain sdh2, active compounds read low 0.98 | S. cerevisiae deletion strains, locus YLR027C, strain aat2, active compounds read low 0.98 | S. cerevisiae deletion strains, locus YLR039C, strain RIC1, active compounds read low 0.972 | S. cerevisiae deletion strains, locus YLR058C, strain SHM2, active compounds read low 0.97 | S. cerevisiae deletion strains, locus YLR102C, strain apc9, active compounds read low 0.991 | S. cerevisiae deletion strains, locus YLR113W, strain HOG1, active compounds read low 1.05 | S. cerevisiae deletion strains, locus YLR221C, strain rsa3, active compounds read low 0.941 | S. cerevisiae deletion strains, locus YLR258W, strain gsy2, active compounds read low 0.988 | S. cerevisiae deletion strains, locus YLR262C, strain YPT6 (second series), active compounds read low 0.964 | S. cerevisiae deletion strains, locus YLR262C, strain YPT6, active compounds read low 0.907 | S. cerevisiae deletion strains, locus YLR268W, strain sec22, active compounds read low 1.08 | S. cerevisiae deletion strains, locus YLR320W, strain mms22, active compounds read low 0.948 | S. cerevisiae deletion strains, locus YLR330W, strain CHS5, active compounds read low 0.987 | S. cerevisiae deletion strains, locus YLR342W, strain FKS1 (second series), active compounds read low 0.982 | S. cerevisiae deletion strains, locus YLR342W, strain FKS1, active compounds read low 0.978 | S. cerevisiae deletion strains, locus YLR357W, strain rsc2, active compounds read low 0.973 | S. cerevisiae deletion strains, locus YLR370C, strain arc18, active compounds read low 0.972 | S. cerevisiae deletion strains, locus YLR371W, strain rom2, active compounds read low 0.975 | S. cerevisiae deletion strains, locus YLR384C, strain iki3, active compounds read low 0.982 | S. cerevisiae deletion strains, locus YLR418C, strain cdc73, active compounds read low 0.991 | S. cerevisiae deletion strains, locus YML016C, strain PPZ1, active compounds read low 0.986 | S. cerevisiae deletion strains, locus YML032C, strain rad52, active compounds read low 1.01 | S. cerevisiae deletion strains, locus YML120C, strain ndi1, active compounds read low 0.942 | S. cerevisiae deletion strains, locus YML124C, strain tub3, active compounds read low 0.984 | S. cerevisiae deletion strains, locus YMR058W, strain fet3, active compounds read low 0.983 | S. cerevisiae deletion strains, locus YMR078C, strain ctf18, active compounds read low 0.976 | S. cerevisiae deletion strains, locus YMR125W, strain sto1, active compounds read low 0.958 | S. cerevisiae deletion strains, locus YMR129W, active compounds read low 0.98 | S. cerevisiae deletion strains, locus YMR205C, strain PFK2, active compounds read low 0.936 | S. cerevisiae deletion strains, locus YMR223W, strain ubp8, active compounds read low 0.952 | S. cerevisiae deletion strains, locus YMR231W, strain pep5, active compounds read low 0.986 | S. cerevisiae deletion strains, locus YMR263W, strain SAP30, active compounds read low 0.995 | S. cerevisiae deletion strains, locus YMR307W, strain GAS1, active compounds read low 0.976 | S. cerevisiae deletion strains, locus YNL067W, strain RPL9B, active compounds read low 0.994 | S. cerevisiae deletion strains, locus YNL071W, strain lat1, active compounds read low 0.978 | S. cerevisiae deletion strains, locus YNL128W, strain TEP1, active compounds read low 0.951 | S. cerevisiae deletion strains, locus YNL153C, strain GIM3, active compounds read low 1.01 | S. cerevisiae deletion strains, locus YNL183C, strain NPR1, active compounds read low 1.03 | S. cerevisiae deletion strains, locus YNL209W, strain ssb2, active compounds read low 0.974 | S. cerevisiae deletion strains, locus YNL233W, strain BNI4, active compounds read low 1.02 | S. cerevisiae deletion strains, locus YNL248C, strain rpa49, active compounds read low 0.981 | S. cerevisiae deletion strains, locus YNL250W, strain rad50, active compounds read low 0.975 | S. cerevisiae deletion strains, locus YNL271C, strain bni1, active compounds read low 0.989 | S. cerevisiae deletion strains, locus YNL298W, strain CLA4, active compounds read low 0.992 | S. cerevisiae deletion strains, locus YNL307C, strain MCK1, active compounds read low 0.989 | S. cerevisiae deletion strains, locus YNL322C, strain KRE1 (second series), active compounds read low 0.974 | S. cerevisiae deletion strains, locus YNL322C, strain KRE1, active compounds read low 0.986 | S. cerevisiae deletion strains, locus YNR049C, strain mso1, active compounds read low 0.96 | S. cerevisiae deletion strains, locus YNR052C, strain pop2, active compounds read low 0.989 | S. cerevisiae deletion strains, locus YOL006C, strain TOP1, active compounds read low 1 | S. cerevisiae deletion strains, locus YOL012C, strain htz1 0.99 | S. cerevisiae deletion strains, locus YOL147C, strain pex11, active compounds read low 0.986 | S. cerevisiae deletion strains, locus YOR001W, strain rrp6, active compounds read low 1 | S. cerevisiae deletion strains, locus YOR061W, strain CKA2, active compounds read low 0.967 | S. cerevisiae deletion strains, locus YOR069W, strain VPS5, active compounds read low 0.989 | S. cerevisiae deletion strains, locus YOR070C, strain gyp1, active compounds read low 0.987 | S. cerevisiae deletion strains, locus YOR080W, strain dia2, active compounds read low 0.977 | S. cerevisiae deletion strains, locus YOR083W, strain WHI5, active compounds read low 0.954 | S. cerevisiae deletion strains, locus YOR106W, strain vam3, active compounds read low 0.937 | S. cerevisiae deletion strains, locus YOR136W, strain idh2, active compounds read low 0.984 | S. cerevisiae deletion strains, locus YOR144C, strain elg1, active compounds read low 0.989 | S. cerevisiae deletion strains, locus YOR184W, strain ser1, active compounds read low 0.998 | S. cerevisiae deletion strains, locus YOR231W, strain MKK1, active compounds read low 1.06 | S. cerevisiae deletion strains, locus YOR265W, strain rbl2, active compounds read low 0.985 | S. cerevisiae deletion strains, locus YOR270C, strain vph1, active compounds read low 0.958 | S. cerevisiae deletion strains, locus YOR290C, strain snf2, active compounds read low 0.91 | S. cerevisiae deletion strains, locus YOR316C, strain cot1, active compounds read low 0.992 | S. cerevisiae deletion strains, locus YPL051W, strain arl3, active compounds read low 0.978 | S. cerevisiae deletion strains, locus YPL055C, strain LGE1, active compounds read low 0.974 | S. cerevisiae deletion strains, locus YPL078C, strain atp4, active compounds read low 0.959 | S. cerevisiae deletion strains, locus YPL106C, strain sse1, active compounds read low 0.943 | S. cerevisiae deletion strains, locus YPL240C, strain hsp82, active compounds read low 0.983 | S. cerevisiae deletion strains, locus YPL241C, strain CIN2, active compounds read low 0.982 | S. cerevisiae deletion strains, locus YPL256C, strain CLN2, active compounds read low 1.1 | S. cerevisiae deletion strains, locus YPR119W, strain clb2, active compounds read low 0.992 | S. cerevisiae deletion strains, locus YPR141C, strain kar3, active compounds read low 0.982 | S. cerevisiae deletion strains, locus YPR163C, strain tif3, active compounds read low 0.987 | S. cerevisiae deletion strains, locus YPR167C, strain met16, active compounds read low 0.998 | S. cerevisiae deletion strains, strain wtn01, active compounds read low 1.02 | S. cerevisiae strains, strain wild type, active compounds read low 0.98
